Results: the supplement of paper PMC8728848
About 410 targets per protein were measured; listed, in parts, are those with the strongest signals and a random draw of the rest.

Key:
Experiment in all cases: glycan array binding signal (z-score within array); higher = stronger binding
Conditions in all cases: glycan notation: IUPAC condensed, linker removed
[1] = molecular target: Fuc(a1-2)Gal(b1-4)GlcNAc(b1-3)Gal(b1-4)GlcNAc(b1-3)Gal(b1-4)GlcNAc
Procedure, shortened: (§1)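 Negative Z-scores can be read as non-binding. The Z-score is calculated within each array and then averaged across arrays of one protein sequence at different concentrations or buffers and across linkers. Arrays, 3228 in all, were curated from the Consortium for Functional Glycomics database and kept only where the protein sequence was available.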

[2] = molecular target: Fuc(a1-2)Gal(b1-4)[Fuc(a1-3)]GlcNAc(b1-2)Man(a1-6)[Fuc(a1-2)Gal(b1-4)[Fuc(a1-3)]GlcNAc(b1-2)Man(a1-3)]Man(b1-4)GlcNAc(b1-4)[Fuc(a1-6)]GlcNAc
Procedure, shortened: as §1

[3] = molecular target: Fuc(a1-2)Gal6S(b1-3)GlcNAc6S
Procedure, shortened: as §1

[4] = molecular target: Fuc(a1-2)Gal6S(b1-4)Glc6S
Procedure, shortened: as §1

[5] = molecular target: Fuc(a1-2)[Gal(a1-3)]Gal(b1-4)[Fuc(a1-3)]Glc
Procedure, shortened: as §1

[6] = molecular target: Fuc(a1-3)[Gal(b1-4)]GlcNAc(b1-2)Man(a1-3)[Fuc(a1-3)[Gal(b1-4)]GlcNAc(b1-2)Man(a1-6)]Man(b1-4)GlcNAc(b1-4)[Fuc(a1-6)]GlcNAc
Procedure, shortened: as §1

[7] = molecular target: Fuc(a1-3)[GalNAc(b1-4)]GlcNAc
Procedure, shortened: as §1

[8] = molecular target: Gal(a1-3)Gal(b1-3)GlcNAc(b1-2)Man(a1-3)[Gal(a1-3)Gal(b1-3)GlcNAc(b1-2)Man(a1-6)]Man(b1-4)GlcNAc(b1-4)GlcNAc
Procedure, shortened: as §1

[9] = molecular target: Gal(a1-3)Gal(b1-3)GlcNAc(b1-3)GalNAc
Procedure, shortened: as §1

[10] = molecular target: Gal(a1-3)Gal(b1-4)GlcNAc(b1-3)GalNAc
Procedure, shortened: as §1

[11] = molecular target: Gal(a1-4)Gal(b1-3)GlcNAc(b1-2)Man(a1-3)[Gal(a1-4)Gal(b1-3)GlcNAc(b1-2)Man(a1-6)]Man(b1-4)GlcNAc(b1-4)GlcNAc
Procedure, shortened: as §1

[12] = molecular target: Gal(a1-4)Gal(b1-4)GlcNAc(b1-2)Man(a1-3)[Gal(a1-4)Gal(b1-4)GlcNAc(b1-2)Man(a1-6)]Man(b1-4)GlcNAc(b1-4)GlcNAc
Procedure, shortened: as §1

[13] = molecular target: Gal(b1-3)GlcNAc(b1-3)Gal(b1-4)GlcNAc
Procedure, shortened: as §1

[14] = molecular target: Gal(b1-3)GlcNAc(b1-3)Gal(b1-4)GlcNAc(b1-6)[Gal(b1-3)GlcNAc(b1-3)]Gal(b1-4)Glc
Procedure, shortened: as §1

[15] = molecular target: Gal(b1-3)GlcNAc(b1-3)GalNAc
Procedure, shortened: as §1

[16] = molecular target: Gal(b1-3)GlcNAc(b1-6)Gal(b1-4)GlcNAc
Procedure, shortened: as §1

[17] = molecular target: Gal(b1-4)GlcNAc(a1-6)Gal(b1-4)GlcNAc
Procedure, shortened: as §1

[18] = molecular target: Gal(b1-4)GlcNAc(b1-2)Man(a1-3)[Gal(b1-4)GlcNAc(b1-2)Man(a1-6)]Man(b1-4)GlcNAc(b1-4)[Fuc(a1-6)]GlcNAc
Procedure, shortened: as §1

[19] = molecular target: Gal(b1-4)GlcNAc(b1-2)Man(a1-6)Man(b1-4)GlcNAc(b1-4)GlcNAc
Procedure, shortened: as §1

[20] = molecular target: Gal(b1-4)GlcNAc(b1-3)Gal(b1-4)Glc
Procedure, shortened: as §1

[21] = molecular target: Gal(b1-4)GlcNAc(b1-6)Gal(b1-4)GlcNAc
Procedure, shortened: as §1

[22] = molecular target: GalNAc(b1-3)Gal(a1-4)Gal(b1-4)GlcNAc(b1-3)Gal(b1-4)Glc
Procedure, shortened: as §1

[23] = molecular target: GalNAc(b1-3)Gal(a1-6)Gal(b1-4)Glc
Procedure, shortened: as §1

[24] = molecular target: GlcA(b1-3)GlcNAc
Procedure, shortened: as §1

[25] = molecular target: GlcA(b1-6)Gal
Procedure, shortened: as §1

[26] = molecular target: GlcNAc(a1-4)Gal(b1-4)GlcNAc(b1-3)Gal(b1-4)GlcNAc(b1-3)Gal(b1-4)GlcNAc
Procedure, shortened: as §1

[27] = molecular target: GlcNAc(a1-4)Gal(b1-4)GlcNAc(b1-3)Gal(b1-4)[Fuc(a1-3)]GlcNAc(b1-3)Gal(b1-4)[Fuc(a1-3)]GlcNAc
Procedure, shortened: as §1

[28] = molecular target: GlcNAc(b1-2)Man(a1-3)[GlcNAc(b1-2)Man(a1-6)]Man(b1-4)GlcNAc(b1-4)GlcNAc
Procedure, shortened: as §1

[29] = molecular target: GlcNAc(b1-2)[GlcNAc(b1-4)]Man(a1-3)[GlcNAc(b1-2)Man(a1-6)]Man(b1-4)GlcNAc(b1-4)GlcNAc
Procedure, shortened: as §1

[30] = molecular target: GlcNAc(b1-3)Gal(b1-4)GlcNAc
Procedure, shortened: as §1

[31] = molecular target: GlcNAc(b1-3)Man
Procedure, shortened: as §1

[32] = molecular target: Man(a1-2)Man(a1-3)Man
Procedure, shortened: as §1

[33] = molecular target: Man(a1-3)[Man(a1-6)]Man(a1-6)[Man(a1-2)Man(a1-3)]Man(b1-4)GlcNAc(b1-4)GlcNAc
Procedure, shortened: as §1

[34] = molecular target: Man(a1-3)[Man(a1-6)]Man(a1-6)[Man(a1-3)]Man
Procedure, shortened: as §1

[35] = molecular target: Man(a1-3)[Man(a1-6)]Man(b1-4)GlcNAc(b1-4)GlcNAc
Procedure, shortened: as §1

[36] = molecular target: Man(a1-3)[Man(a1-6)]Man(b1-4)GlcNAc(b1-4)[Fuc(a1-6)]GlcNAc
Procedure, shortened: as §1

[37] = molecular target: Neu5Ac(a2-3)Gal(b1-4)GlcNAc(b1-2)[Neu5Ac(a2-3)Gal(b1-4)GlcNAc(b1-6)]Man(a1-6)[Neu5Ac(a2-3)Gal(b1-4)GlcNAc(b1-2)Man(a1-3)]Man(b1-4)GlcNAc(b1-4)GlcNAc
Procedure, shortened: as §1

[38] = molecular target: Neu5Ac(a2-3)Gal(b1-4)GlcNAc(b1-3)Gal
Procedure, shortened: as §1

[39] = molecular target: Neu5Ac(a2-3)Gal(b1-4)GlcNAc6S
Procedure, shortened: as §1

[40] = molecular target: Neu5Ac(a2-6)Gal(b1-4)GlcNAc(b1-2)Man(a1-6)[GlcNAc(b1-2)Man(a1-3)]Man(b1-4)GlcNAc(b1-4)GlcNAc
Procedure, shortened: as §1

[41] = molecular target: Neu5Ac9Ac(a2-3)Gal(b1-3)GlcNAc
Procedure, shortened: as §1

[42] = molecular target: Neu5Gc(a2-3)Gal(b1-4)GlcNAc
Procedure, shortened: as §1

B1: RVL (Remusatia vivipara), B5LYJ9 (protein)
chain: MAKLLLFLLPAILGLLVPRSAVALGTNYLLSGQTLDTEGHLKNGDFDLVMQDDCNLVLYNGNWQSNTANNGRDCKLTLTDYGELVIKNGDGSTVWKSGAQSVKGNYAAVVHPDGRLVVLGPSVFKIDPWVRGLNSLRFRNIPFTNNLLFSGQVLYGDGRLTAKNHQLVMQGDCNLVLYGGKYGWQSNTHGNGEHCFLRLNHKGELIIKDDDFKTIWSSRSSSKQGEYVLILQDDGFGVIYGPAIFETSSKRSIAAS
glycan array binding signal (z-score) [1]: -0.272 | glycan array binding signal (z-score) [2]: 9.79 | glycan array binding signal (z-score) [3]: 0.483 | glycan array binding signal (z-score) [4]: -0.151 | glycan array binding signal (z-score) [5]: -0.32 | glycan array binding signal (z-score) [6]: 0.076 | glycan array binding signal (z-score) [7]: -0.292 | glycan array binding signal (z-score) [8]: 0.313 | glycan array binding signal (z-score) [9]: -0.166 | glycan array binding signal (z-score) [10]: -0.178 | glycan array binding signal (z-score) [11]: 1.75 | glycan array binding signal (z-score) [12]: 1.93 | glycan array binding signal (z-score) [13]: -0.252 | glycan array binding signal (z-score) [14]: -0.574 | glycan array binding signal (z-score) [15]: -0.055 | glycan array binding signal (z-score) [16]: 0.004 | glycan array binding signal (z-score) [17]: -0.142 | glycan array binding signal (z-score) [18]: 7.05 | glycan array binding signal (z-score) [19]: -0.136 | glycan array binding signal (z-score) [20]: -0.252 | glycan array binding signal (z-score) [21]: -0.216 | glycan array binding signal (z-score) [22]: -0.066 | glycan array binding signal (z-score) [23]: -0.17 | glycan array binding signal (z-score) [24]: -0.098 | glycan array binding signal (z-score) [25]: -0.23 | glycan array binding signal (z-score) [26]: 0.124 | glycan array binding signal (z-score) [27]: 0.3 | glycan array binding signal (z-score) [28]: 0.913 | glycan array binding signal (z-score) [29]: 2.4 | glycan array binding signal (z-score) [30]: -0.145 | glycan array binding signal (z-score) [31]: -0.227 | glycan array binding signal (z-score) [32]: -0.197 | glycan array binding signal (z-score) [33]: 3.91 | glycan array binding signal (z-score) [34]: 0.224 | glycan array binding signal (z-score) [35]: 3.8 | glycan array binding signal (z-score) [36]: 6.15 | glycan array binding signal (z-score) [37]: 3.54 | glycan array binding signal (z-score) [38]: -0.103 | glycan array binding signal (z-score) [39]: -0.033 | glycan array binding signal (z-score) [40]: -0.207 | glycan array binding signal (z-score) [41]: -0.284 | glycan array binding signal (z-score) [42]: -0.111
